Bioassay records: PubChem, Johns Hopkins Ion Channel Center
KCNQ2 block – inhibitors of rat KCNQ2 potassium channel; O88943; CHO-K1 KCNQ2, FluxOR thallium flux, 20 min; stronger effect = lower value; B-score at 10 µM; 1.1% of 310,000 active; AID 2156;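 active = fluorescence ratio B-score at most minus 3 library SDs, with starting brightness B-score within 2 library SDs, cut at about -5.5 in these data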
Target sequence (O88943 whole entry, looked up): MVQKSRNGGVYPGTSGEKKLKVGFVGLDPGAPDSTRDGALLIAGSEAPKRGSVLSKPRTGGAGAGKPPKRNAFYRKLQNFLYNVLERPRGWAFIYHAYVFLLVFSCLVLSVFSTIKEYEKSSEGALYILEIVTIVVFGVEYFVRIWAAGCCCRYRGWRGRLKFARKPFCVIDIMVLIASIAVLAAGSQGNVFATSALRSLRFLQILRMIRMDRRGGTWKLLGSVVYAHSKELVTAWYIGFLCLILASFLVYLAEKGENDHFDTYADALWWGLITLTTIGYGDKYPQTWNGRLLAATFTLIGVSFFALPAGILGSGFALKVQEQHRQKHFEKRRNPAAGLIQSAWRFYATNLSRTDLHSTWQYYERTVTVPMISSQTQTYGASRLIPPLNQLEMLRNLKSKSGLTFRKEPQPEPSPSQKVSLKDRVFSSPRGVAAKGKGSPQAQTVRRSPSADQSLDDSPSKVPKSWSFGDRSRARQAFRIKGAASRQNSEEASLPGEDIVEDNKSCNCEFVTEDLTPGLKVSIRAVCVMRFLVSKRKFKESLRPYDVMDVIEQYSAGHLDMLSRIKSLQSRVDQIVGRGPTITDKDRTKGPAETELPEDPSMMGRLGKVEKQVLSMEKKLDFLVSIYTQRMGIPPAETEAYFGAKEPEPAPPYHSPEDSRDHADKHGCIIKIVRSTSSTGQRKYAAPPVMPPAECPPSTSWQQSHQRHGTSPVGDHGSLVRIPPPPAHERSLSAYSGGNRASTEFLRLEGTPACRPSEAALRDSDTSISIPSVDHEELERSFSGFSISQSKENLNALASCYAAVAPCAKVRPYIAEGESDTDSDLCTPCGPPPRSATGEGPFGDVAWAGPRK
KCNQ2 enhance – potentiators of rat KCNQ2 potassium channel. O88943. CHO-K1 KCNQ2, FluxOR thallium flux fluorescence; stronger effect = higher value. B-score at 10 µM. 0.54% of 310,000 active;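 active = fluorescence ratio B-score at least 3 SD of library B-scores, with initial fluorescence B-score within 3 of them, cut at about 5.3 in these data; same plate scores as AID 2156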;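 note: B-score of peak minus minimum over baseline fluorescence ratio after K+ and Tl+ stimulus; positive B-score means potentiation of KCNQ2 with more thallium influx and brighter signal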
Large screens that a line does not name were inactive. The list is not random: actives were taken first. Their share in the collection is about 1.6%.

Cc1nn(C(C)(C)C)c(OC(=O)c2ccco2)c1Sc1ccccc1	KCNQ2 block -6.11
COc1ccnc2c1c(=O)n(Cc1ccc(Cl)cc1Cl)c(=O)n2C	KCNQ2 block -5.9
CC(=O)Oc1ccc2c3c(c(=O)oc2c1)CCCC3	none
O=C(C[n+]1cc(-c2ccc(Cl)cc2)n2c1CCCCC2)c1ccccc1	none (no result: KCNQ2 enhance)
COC(=O)c1c(NC(=O)COC(=O)C2CCC2)sc(C)c1C	none (no result: KCNQ2 enhance)
O=C(CSc1ncnc2c1cnn2CCc1ccccc1)Nc1cccc(C(F)(F)F)c1	KCNQ2 block -6.7
CCOc1ccc(S(=O)(=O)NCCC(=O)NCC(c2cccs2)N2CCOCC2)cc1 (stereo not drawn)	none
COc1ccccc1CNC(=O)CS(=O)(=O)c1ccc(C)cc1	none
Cc1cc(C(=O)NC2CCCN(Cc3ccc(Cl)cc3)C2)n(C)n1 (stereo not drawn)	none (no result: KCNQ2 enhance)
CCc1ccc2c(c1)C1(NN=C(c3cccc4ccccc34)S1)C(=O)N2 (stereo not drawn)	KCNQ2 block -14
CCOC(=O)C1(Cc2cccc(Cl)c2)CCCN(C(=O)CCN2CCCC2=O)C1 (stereo not drawn)	none (no result: KCNQ2 enhance)
O=C1c2ccccc2C(Nc2ccc(F)cc2F)N1CCN1CCOCC1 (stereo not drawn)	none
Cc1ccc(Sc2c(C=O)c3ccccc3n2C)cc1	none
CC(OC(=O)c1cc(S(=O)(=O)N(C)C)ccc1N1CCCC1)C(=O)NCc1ccccc1 (stereo not drawn)	none
CCN(CC)S(=O)(=O)c1ccc(N2CCOCC2)c(NC(=O)c2ccccc2F)c1	none (no result: KCNQ2 enhance)
Cc1ccc(S(=O)(=O)N2CCC(C(=O)OCC(=O)N(Cc3ccccc3)C(C)(C)C)CC2)cc1C	KCNQ2 block -6.5
CN(C(=O)c1ccnn1C)C1CCCN(Cc2ccccc2F)C1 (stereo not drawn)	none (no result: KCNQ2 enhance)
CC(Sc1nc(C(C)(C)C)cc(-c2ccccc2)c1C#N)C(=O)Nc1ccccc1 (stereo not drawn)	none (no result: KCNQ2 enhance)
C[C@@H](C(=O)NCCc1ccccc1F)N1C(=O)N2CCc3c([nH]c4ccccc34)[C@@]2(C)C1=O	none (no result: KCNQ2 enhance)
Cn1c(N)c(C(=O)CSc2nc(N)cc(N)n2)c(=O)n(C)c1=O	none
Cc1noc(C)c1C(=O)N1CCN(S(=O)(=O)c2cccc(Cl)c2Cl)CC1	none (no result: KCNQ2 enhance)
O=C(CCCN1C(=O)c2ccccc2C1=O)Nc1ccc2c(c1)OCCO2	none (no result: KCNQ2 enhance)
O=C(NNC(=S)Nc1ccc(F)cc1)C1CC1c1ccc(Cl)cc1 (stereo not drawn)	none
CCCSC1=C(C#N)C(c2cccs2)C(C(=O)Nc2ccccc2)=C(C)N1 (stereo not drawn)	KCNQ2 block -8.82
CCN(C(=O)/C=C/c1ccccc1)C1CCCCC1	KCNQ2 block -5.8
CC(O)CNc1nc2sc3c(c2c(=O)n1Cc1ccco1)CCCCC3 (stereo not drawn)	none
O=C(/C(=C/c1ccc(Cl)cc1)c1nc2ccccc2[nH]1)c1cccs1	KCNQ2 block -6.31
COCCNC(=O)CSc1ccccc1C(=O)NCC1CCCCC1	none
c1ccc(COc2ccccc2CNC2CCCC2)cc1	none
CCn1c(SCc2ccccc2F)nnc1-c1ccncc1	none
O=C(NC(=O)N1CCN(c2ccc([N+](=O)[O-])cn2)CC1)c1c(Cl)cccc1Cl	none (no result: KCNQ2 enhance)
CCN(CC)S(=O)(=O)c1ccc(N2CCOCC2)c(NC(=O)c2cc3ccccc3oc2=O)c1	KCNQ2 block -5.5
CCCCn1c(N)c(C(=S)NC(=O)CC(C)(C)C)c(=O)n(C)c1=O	KCNQ2 enhance 6.9
Cc1ccccc1NC(=O)/C(=C/c1ccco1)c1ccccc1	none (no result: KCNQ2 enhance)
COc1ccc(CNC(=O)CNS(=O)(=O)c2ccc(Cl)cc2)cc1	none (no result: KCNQ2 enhance)
Clc1ccc(Cl)c(OCCCCNCc2ccccc2)c1	none (no result: KCNQ2 enhance)
O=C(O)CCS(=O)(=O)c1ccccc1Cl	none
C=CCn1c(O)c(N=NC(=S)Nc2cccc(OC)c2)c2ccccc21	KCNQ2 enhance 12
O=C(Nc1ccc(OCc2ccccc2)cc1)c1cccnc1	none
C=CCOc1c(Br)cc(/C=C2/C(=O)ON=C2C)cc1OC	none
Cn1cc([N+](=O)[O-])c(C(=O)Nc2cc(Oc3ccccc3)cc([N+](=O)[O-])c2)n1	none
CC1CC(C)(C)N(C(=O)CSc2ccc(-c3ccc(F)cc3)nn2)c2ccccc21 (stereo not drawn)	KCNQ2 block -5.7
Cc1ccc2c(c1)-c1c(cnn1CC(=O)N1CCCN(Cc3ccccc3F)C1)CO2	KCNQ2 block -8.2
COc1ccc(-c2nc(CN3CCCC(C(=O)NC4CCCC4)C3)c(C)o2)cc1 (stereo not drawn)	none (no result: KCNQ2 enhance)
COc1ccccc1C(=O)NCCSCc1ccccc1Cl	KCNQ2 block -6.4
COc1ccc(C(=O)Nn2c(SCc3ccc([N+](=O)[O-])cc3)nc3ccccc3c2=O)cc1	KCNQ2 block -6.22
O=[N+]([O-])c1ccc(OCc2cnc(Cl)s2)c([N+](=O)[O-])c1	none
O=S(=O)(Nc1cccc(-c2nc3cccnc3s2)c1)c1ccc2c(c1)CCCC2	none (no result: KCNQ2 enhance)
C/C(Cn1nc([N+](=O)[O-])cc1C)=N\NC(=O)COc1c(Cl)cc(Cl)cc1Cl	none
CCOc1cc(C(=O)CSc2nnc(CNc3ccc(Cl)cc3)o2)ccc1NC(=O)CC	KCNQ2 enhance 6.2
CCCn1c(C)cc(C(=O)CSc2nc3ccccc3c(=O)n2Cc2ccco2)c1C	KCNQ2 block -6
O=C(COC(=O)C1(c2ccc(F)cc2)CCCC1)Nc1ncc(C(F)(F)F)cc1Cl	KCNQ2 block -7
Cc1cccc(CC(=O)N2CCCC2)c1	none
CN(CC1CCOCC1)C(=O)CC1C(=O)NCCN1CC(c1ccccc1)c1ccccc1 (stereo not drawn)	KCNQ2 block -5.88
OCc1ccccc1OCCOc1ccc(Cl)c2cccnc12	none (no result: KCNQ2 enhance)
O=C(OC1CCOC1=O)C1CCN(S(=O)(=O)c2c(Cl)cccc2Cl)CC1 (stereo not drawn)	none (no result: KCNQ2 enhance)
CCOC(=O)c1c(NC(=S)NC)sc2c1CC(C)(C)SC2	KCNQ2 enhance 11
CCc1ccc(C(C(=O)NCc2ccc(OC)cc2)N(CCOC)C(=O)Cc2cccs2)cc1 (stereo not drawn)	none (no result: KCNQ2 enhance)
CCOc1ccc(OCC)c(NC(=O)CN2CCN(c3cccc(C)c3)CC2)c1	none
C=CCn1c(CSCc2ccccc2)nnc1SCC(=O)N1CCN(c2ccccc2)CC1	none (no result: KCNQ2 enhance)
Cc1cccc(NC(=O)CSCc2c(C)noc2C)c1C	none
Cc1nc(C(C)NC(=O)CCc2nnc(-c3ccsc3)o2)cs1 (stereo not drawn)	none
Clc1ccc(-c2nnc(-c3ccccc3)c(-c3c[nH]c4ccccc34)n2)cc1	none
CCN(CC)CCCn1c2c(c(SCC(=O)Nc3ccc4c(c3)OCCO4)nc1=O)CCC2	none
Cc1ccc(OCC(=O)c2c[nH]c3ccccc23)c([N+](=O)[O-])n1	none (no result: KCNQ2 enhance)
Cc1cc(SCC(=O)c2cccs2)n2nc(C)c(-c3ccccc3)c2n1	KCNQ2 enhance 6
CC1CC(NC(=O)CC#N)CC(C)(C)C1 (stereo not drawn)	none (no result: KCNQ2 enhance)
CCc1cc(C(=O)c2ccc(Br)cc2)c(NC(=O)CN(CC)CC)s1	KCNQ2 block -5.71
COc1ccc(OC)c(C(C(=O)NC2CCCCC2)N(C(=O)c2snc(C(N)=O)c2N)c2ccccc2OC)c1 (stereo not drawn)	none (no result: KCNQ2 enhance)
OC(CNCCc1ccc(C(F)(F)F)cc1)COc1cccc2ccccc12 (stereo not drawn)	KCNQ2 block -7.1
O=C(Nc1ccccc1)N(Cc1ccccc1)CC(O)C(F)(F)F (stereo not drawn)	none (no result: KCNQ2 enhance)
Cc1ccc(C)c(NC(=O)CN(C)C(=O)c2ccc3[nH]c4c(c3c2)CC(C)CC4)c1 (stereo not drawn)	none (no result: KCNQ2 enhance)
CCCC1S/C(=N/N=C/c2ccc(OC)cc2)N(Cc2ccccc2)C1=O (stereo not drawn)	KCNQ2 block -6.2
